Entries with a potency or affinity are not part of this list. Results filed as inconclusive are left out. Activity calls are given as the source filed them. Unless noted, no rule for the calls is given here.
Tests used:
[1] = PAX8 transcriptional activity inhibition in RMG-I – RMG-I cells, luciferase, cherry-pick, dose response (AID 687027;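 active = every replicate test run called active, with the signal dropping as expected and potency within twice the top valid dose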)
[2] = RMG-1 ovarian cancer cell viability loss – cherry-pick, dose response (AID 687029;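 active = signal drop whose fitted half-maximal concentration is at most twice the top valid dose, in every test run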;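 also: cells exposed to compound for 96 hours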)
[3] = IOSE-T80 viability loss, PAX8-independent line – cell-based, cherry-pick, selectivity assay for PAX8 inhibitor project, dose response (AID 687032;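 active = fitted half-maximal concentration for viability loss no higher than twice the top valid dose, in every repeat run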;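 also: cells exposed to compound for 96 h before reading; 0% = neutral control wells and -100% = 2 µM mitoxantrone kill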)
[4] = CMV-driven luciferase expression suppression in HEK293 – cell-based, luminescence, dry powder, counter-screen for Pax8 inhibitor project, dose response (AID 743020;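 active = signal-lowering compounds whose fitted half-maximal concentration is at or below twice the top tested dose in every run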;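 also: HEK293 cells stably expressing the CMV luciferase reporter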)
[5] = general cell-killing toxicity readout – plate reader, dry powder samples, cytotoxicity control for PAX8 inhibitor project, dose response (AID 743021)
[6] = IGROV1 cell killing – plate reader, dry powder samples, PAX8 inhibitor project, dose response (AID 743043);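 also: more negative means fewer viable cells or more cytotoxicity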
[7] = OVCAR-3 cell viability loss – plate reader, dry powder samples, PAX8 inhibitor project, dose response (AID 743044); settings: max activity: at 35 µM, stronger effect = lower value unless noted
[8] = toxicity toward immortalized ovarian surface epithelium – cell-based, plate reader, dry powder samples, cytotoxicity control for PAX8 inhibitor project, dose response (AID 743045);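 also: 0% = neutral control median and -100% = positive control median; more negative values mean more cell killing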
[9] = A2780 cell killing – plate reader, dry powder samples, cytotoxicity control, dose response (AID 743046);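 also: 0% = neutral control wells and -100% = cytotoxic reference compound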
[10] = OVCAR8 cell viability loss – plate reader, dry powder samples, PAX8 project, dose response (AID 743197)

Measured: max activity

O=C(C[C@H]1C[C@H]2c3cc(NS(=O)(=O)c4ccc(F)cc4)ccc3O[C@H]2[C@H](CO)O1)NCc1ccc(-c2ccccc2)cc1
inactive: [1] | [2] | [3] | [4] | [5] | [6] | [7] 10.6% [at 1 µM, stronger effect = lower value] | [8] | [9] | [10]

C[C@@H]1CCCCO[C@H](CN(C)C)[C@H](C)CN([C@@H](C)CO)C(=O)c2cc(NS(=O)(=O)c3ccc(Cl)cc3)ccc2O1
inactive: [1] | [2] | [3] | [4] | [6] | [7] 34.9% [at 0.26 µM, stronger effect = lower value] | [8] | [9] | [10]

O=C(NC1CCCC1)N1CCCCN2[C@@H](CO)[C@@H](c3ccc(/C=C/c4ccccc4)cc3)[C@@H]2C1
inactive: [1] | [2] | [3] | [4] | [5] | [6] | [7] 28.4% [at 2.1 µM, stronger effect = lower value] | [8] | [10]

CC=Cc1ccc2n(c1=O)C[C@H]1[C@H](CO)[C@@H](C(=O)NC3CCC3)N(CC)[C@@H]21 (mixture of isomers)
inactive: [1] | [2] | [3] | [4] | [5] | [6] | [7] 9.45% | [8] | [9] | [10]

O=C(C[C@@H]1C[C@@H]2c3cc(NC(=O)Nc4ccccc4F)ccc3O[C@@H]2[C@H](CO)O1)NCc1ccc(Oc2ccccc2)cc1
inactive: [1] | [2] | [3] | [4] | [5] | [6] | [7] 14% [at 0.5 µM, stronger effect = lower value] | [8] | [9] | [10]

CO[C@@H]1CN(C)C(=O)c2cc(NC(=O)c3ccccc3F)ccc2OC[C@@H](C)N(CC2CC2)C[C@@H]1C
inactive: [1] | [2] | [3] | [4] | [5] | [6] | [7] 9.58% [at 0.5 µM, stronger effect = lower value] | [8] | [9] | [10]

O=C(C[C@@H]1C=C[C@H](NC(=O)Nc2ccc(C(F)(F)F)cc2)[C@H](CO)O1)NCCN1CCCC1
inactive: [1] | [2] | [3] | [4] | [5] | [6] | [7] 7.59% [at 2.1 µM, stronger effect = lower value] | [8] | [9] | [10]

Cc1ccc(-c2ccc([C@@H]3[C@@H]4CN(Cc5ccccc5F)C[C@H]3N4)cc2)cc1
inactive: [1] | [2] | [3] | [4] | [7] -28% | [8] | [10]

C[C@@H]1CN([C@@H](C)CO)C(=O)c2cccc(NS(=O)(=O)c3ccc(F)cc3)c2O[C@H]1CN(C)Cc1ccc(-c2ccccc2)cc1
inactive: [1] | [2] | [3] | [4] | [5] | [6] | [7] 17.5% | [8] | [9] | [10]

O=C(C[C@H]1C[C@@H]2c3cc(NC(=O)C4CCOCC4)ccc3O[C@@H]2[C@@H](CO)O1)NCc1ccc(Oc2ccccc2)cc1
inactive: [1] | [2] | [3] | [4] | [6] | [7] -14.4% [at 4.2 µM, stronger effect = lower value] | [8] | [9] | [10]

C[C@H]1CCCCO[C@H](CN(C)Cc2ccccc2)[C@@H](C)CN([C@@H](C)CO)C(=O)c2cc(NC(=O)Nc3ccc(C(F)(F)F)cc3)ccc2O1
inactive: [1] | [2] | [3] | [4] | [5] | [8] | [9]

COc1ccc(NC(=O)N2CCCCN3[C@@H](CO)[C@@H](c4ccc(C5=CCCC5)cc4)[C@@H]3C2)cc1
inactive: [1] | [2] | [3] | [4] | [5] | [6] | [8]

C[C@@H]1CCCCO[C@@H](CN(C)CC2CCCCC2)[C@H](C)CN([C@H](C)CO)C(=O)c2cc(NC(=O)Nc3ccccc3)ccc2O1
inactive: [1] | [2] | [3] | [4] | [5] | [6] | [7] -37.2% [at 4.2 µM, stronger effect = lower value] | [8] | [10]

COc1cccc(-c2ccc(C3[C@@H]4CN(Cc5cccc(F)c5)C[C@H]3N4)cc2)c1 (some centres not stated)
inactive: [1] | [2] | [3] | [4] | [5] | [9] | [10]

CN1[C@@H]2Cn3c(ccc(-c4ccccc4)c3=O)[C@H]1[C@@H](C(=O)NC1CCCCC1)[C@@H]2CO
inactive: [1] | [2] | [3] | [4] | [5] | [6] | [7] -24.4% | [8] | [9] | [10]

C[C@@H]1CN([C@@H](C)CO)C(=O)c2cc(NS(=O)(=O)c3ccc(Cl)cc3)ccc2O[C@@H](C)CCCCO[C@H]1CN(C)C
inactive: [1] | [2] | [3] | [4] | [5] | [6] | [7] -14.3% | [8] | [9] | [10]

C[C@H]1CN([C@@H](C)CO)C(=O)c2cccc(NC(=O)Nc3ccc(C(F)(F)F)cc3)c2O[C@H]1CN(C)C(=O)NC1CCCCC1
inactive: [1] | [2] | [3] | [4] | [5] | [6] | [7] -14.7% [at 8 µM, stronger effect = lower value] | [8]

O=C(Nc1ccc(C(F)(F)F)cc1)Nc1ccc2c(c1)[C@@H]1C[C@@H](CC(=O)N3CCc4ccccc4C3)O[C@H](CO)[C@@H]1O2
inactive: [1] | [2] | [3] | [4] | [5] | [6] | [7] 19.1% [at 2.1 µM, stronger effect = lower value] | [8] | [9] | [10]

Fc1cccc(CN2C[C@@H]3N[C@H](C2)C3c2ccc(-c3ccccc3)cc2)c1 (some centres not stated)
inactive: [1] | [2] | [3] | [4] | [5] | [8]

CCOc1ccc(C(=O)Nc2ccc(Cc3ccncc3)cc2)cc1Br
inactive: [1] | [2] | [3] | [4] | [5]

C[C@@H]1CN([C@H](C)CO)C(=O)c2cc(NC(=O)Cc3ccccc3)ccc2O[C@@H](C)CCCCO[C@H]1CN(C)Cc1ccc(Cl)c(Cl)c1
inactive: [1] | [2] | [3] | [4] | [5] | [6] | [8] | [9]

O=C(Cc1ccccn1)N[C@@H]1CC[C@@H](CCn2cc(-c3ccccc3)nn2)O[C@H]1CO
inactive: [1] | [2] | [3] | [4] | [5] | [6] | [7] 6.29% | [8] | [9] | [10]

O=C(NC1CCCCC1)C(c1ccc(F)cc1)N(Cc1ccco1)C(=O)CN1C(=O)c2ccccc2S1(=O)=O (configuration not stated)
inactive: [1] | [2] | [3] | [4] | [5]

C[C@H]1CN([C@@H](C)CO)C(=O)c2cccc(NC(=O)Nc3cccc4ccccc34)c2O[C@H]1CN(C)CC1CC1
inactive: [1] | [2] | [3] | [4] | [5] | [6] | [7] -29.9% | [8] | [9] | [10]

COc1ccc(-c2ccc3c(c2)[C@H]2[C@H](CCN2C(=O)Cc2cccnc2)[C@H](CO)N3C)cc1
inactive: [1] | [2] | [3] | [4] | [5] | [6] | [7] 35.5% [at 0.26 µM, stronger effect = lower value] | [8] | [9]

C[C@H](O)C#Cc1ccc([C@@H]2[C@@H](CO)N3CCCCN(S(=O)(=O)c4ccccc4)C[C@H]23)cc1
inactive: [1] | [2] | [3] | [4] | [5] | [6] | [7] 11.5% [at 0.26 µM, stronger effect = lower value] | [8] | [9] | [10]

C[C@H](O)C#Cc1ccc2c(c1)O[C@@H](CN(C)Cc1ccc(-c3ccccc3)cc1)[C@H](C)CN([C@@H](C)CO)S2(=O)=O
inactive: [1] | [2] | [3] | [4] | [5] | [6] | [7] -13.7% | [8] | [10]

COc1ccc2c3c([nH]c2c1)[C@@H](CO)N(C(=O)C1CC1)CC31CN(Cc2nccs2)C1
inactive: [1] | [2] | [3] | [4] | [5] | [6] | [7] 23.4% [at 4.2 µM, stronger effect = lower value] | [8] | [9] | [10]

COc1ccc(-c2cn(CC[C@H]3CC[C@H](NC(=O)Cc4ccccn4)[C@@H](CO)O3)nn2)cc1
inactive: [1] | [2] | [3] | [4] | [5] | [6] | [7] -17.4% | [8] | [9] | [10]

COc1ccc(-c2cn(CC[C@@H]3CC[C@H](NC(=O)Cc4ccccn4)[C@H](CO)O3)nn2)cc1
inactive: [1] | [2] | [3] | [4] | [5] | [6] | [7] 27.6% [at 1 µM, stronger effect = lower value] | [8] | [10]

COc1ccc(-c2cn(CC[C@H]3CC[C@@H](NC(=O)Cc4ccccn4)[C@H](CO)O3)nn2)cc1
inactive: [1] | [2] | [3] | [4] | [5] | [6] | [7] 35.1% [at 2.1 µM, stronger effect = lower value] | [8] | [10]

COc1ccccc1NC(=O)N1CCCCN2[C@H](CO)[C@H](c3ccc(-c4ccc(C)cc4)cc3)[C@H]2C1
inactive: [1] | [2] | [3] | [4] | [5] | [6] | [7] 15.5% [at 1 µM, stronger effect = lower value] | [8] | [9] | [10]

Source: PubChem BioAssay
